Data: the supplement of paper PMC13380429

system: Vero E6 infected with SARS-CoV-2; experiment: morphology score (similarity to uninfected cells); higher = more like uninfected cells; details: 24 h

| Compound | morphology score |
| --- | --- |
| Cc1ccc(/C=N/NC(=O)c2ccccc2Oc2ccccc2)o1 (10 µM) | 0.268 |
| CCCCCCCCCCCCCCCCCC(=O)OC[C@@H](O)[C@H]1OC[C@H](O)[C@H]1O [sorbitan-monostearate] (10 µM) | 0.0535 |
| CCn1cnc2c(Nc3cccc(Cl)c3)nc(N[C@@H]3CCCC[C@@H]3N)nc21 (0.833333 µM) | -0.35 |
| COc1cc(C(=O)OCCCN2CCCN(CCCOC(=O)c3cc(OC)c(OC)c(OC)c3)CC2)cc(OC)c1OC [dilazep] (0.833333 µM) | -0.00497 |
| CCc1c2c(nc3ccc(OC(=O)N4CCC(N5CCCCC5)CC4)cc13)-c1cc3c(c(=O)n1C2)COC(=O)[C@]3(O)CC [irinotecan] (0.833333 µM) | -0.0173 |
| O=c1c(O[C@@H]2O[C@H](CO)[C@H](O)[C@H](O)[C@H]2O)c(-c2ccc(O)c(O)c2)oc2cc(O)cc(O)c12 [hyperin] (10 µM) | -0.0819 |
| O=C1N[C@@H]2[C@@H](O)[C@@H](O)[C@H](O)[C@@H](CO)N2C1=O [kifunensine] (10 µM) | 0.19 |
| CCOc1ccc(Cc2cc([C@]34OC[C@](CO)(O3)[C@@H](O)[C@H](O)[C@H]4O)ccc2Cl)cc1 [ertugliflozin] (10 µM) | -0.0565 |
| CC(=O)c1c(O)cc(C)oc1=O [dehydroacetic-acid] (10 µM) | 0.121 |
| O=C(Oc1cc(S(=O)(=O)c2ccccc2)ccc1[N+](=O)[O-])c1ccc(Cl)cc1 (10 µM) | 0.245 |
| COc1ccc(NS(=O)(=O)c2ccc(N)cc2)nn1 [sulfamethoxypyridazine] (10 µM) | 0.0793 |
| O=C[C@H](F)[C@@H](O)[C@@H](O)[C@H](O)CO [2-fluoro-2-deoxy-D-galactose] (10 µM) | 0.127 |
| COc1cc2nccc(Oc3ccc(NC(=O)Nc4ccc(F)cc4F)c(F)c3)c2cc1OC (10 µM) | 0.12 |
| O=C(O)CCCCCCCC(=O)O [azelaic-acid] (10 µM) | 0.0279 |
| NC(=O)CCCCC1CCSS1 (centres undefined) [lipoamide] (10 µM) | -0.0248 |
| NC(=O)c1cnc(N[C@@H]2CCCC[C@@H]2N)nc1Nc1cccc(-n2nccn2)c1 (10 µM) | 0.582 |
| Nc1c(CC(=O)O)cccc1C(=O)c1ccc(Br)cc1 [bromfenac] (10 µM) | -0.048 |

| Compound | morphology score |
| --- | --- |
| Cc1cc(C)c(S(=O)(=O)Nc2cccc(C(F)(F)F)c2)c(C)c1 (10 µM) | 0.152 |
| Cn1nnc(-c2ccc(-c3ccc(N4C[C@H](COP(=O)(O)O)OC4=O)cc3F)cn2)n1 [tedizolid-phosphate] (10 µM) | 0.194 |
| CC[N+](CC)(CC)CC(=O)Nc1c(C)cccc1C (10 µM) | 0.0409 |
| OCCN(CCO)c1nc(N2CCCCC2)c2nc(N(CCO)CCO)nc(N3CCCCC3)c2n1 [dipyridamole] (10 µM) | 0.26 |
| O=C(CCCN1CCC(n2c(=O)[nH]c3ccccc32)CC1)c1ccc(F)cc1 [benperidol] (10 µM) | -0.264 |
| CC1CCN(CC[C@H]2CCCN2S(=O)(=O)c2cccc(O)c2)CC1 (10 µM) | 0.0739 |
| O=C(/C=C/c1ccc(O)cc1)c1ccc(O)cc1O [isoliquiritigenin] (10 µM) | 0.403 |
| CCn1nc(C2CCN(C(=O)CCO)CC2)nc1-c1cnc(N)c(-c2nnc(C(C)(C)C)o2)n1 (0.833333 µM) | 0.199 |
| O=C(Nc1cccnc1)N1CCC(Cc2cccc(Oc3ccc(C(F)(F)F)cn3)c2)CC1 (0.833333 µM) | 0.191 |
| CS(=O)(=O)n1cc2c(n1)CN([C@H]1CO[C@H](c3cc(F)ccc3F)[C@@H](N)C1)C2 [omarigliptin] (10 µM) | 0.198 |
| CCC1(C2=NCCN2)Cc2ccccc2O1 (centres undefined) [efaroxan] (10 µM) | 0.165 |
| CN1C(=O)/C(=C2/C(=O)Nc3ccccc32)c2ccccc21 [meisoindigo] (0.833333 µM) | 0.0882 |
| Cc1cc(C(C)(C)C)cc(C)c1CC1=NCCN1 [xylometazoline] (10 µM) | -0.0246 |
| NCC(=O)O (10 µM) | 0.146 |
| COc1cnc(NS(=O)(=O)c2ccc(N)cc2)nc1 [sulfameter] (10 µM) | 0.131 |
| CC1C(=O)OC2C(O)C34C5CC(C(C)(C)C)C36C(OC(=O)C6O)OC4(C(=O)O5)C12O (centres undefined) [ginkgolide-B] (10 µM) | 0.264 |
| Cc1ccc([N+](=O)[O-])cc1O [2-methyl-5-nitrophenol] (10 µM) | 0.0626 |
